Screening data as filed in PubChem BioAssay.
nsP2pro primary: Primary qHTS for inhibitors of NSP2Pro chikungunya virus (CHIKV) | AID 1964107, 2024 | 31,000 tested, 1.1% active | Polyprotein P1234 (Chikungunya virus (strain S27-African prototype)), Q8JUX6 | Potency, µM (doses to about 24.9 µM), inactives show at the top dose activity change, negative = inhibition, most hits filed as inhibitors | FRET peptide cleavage, nsP2pro, fluorescence 1 h; note: nearly all actives have a fitted effect of over 60% in size
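Enzyme 150 nM, substrate 2.5 uM (both final); Tris-HCl 10 mM pH 8.0 + 0.01% Tween 20; cpd up to 25 uM, 7 pts; 15 min preinc., 1 h RT; fluorescence ex 525/em 598.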
nsP2 cell sec: Secondary cell base assay for inhibitors of NSP2Pro Chikungunya virus (CHIKV). shares compounds with nsP2pro primary. cell-based CHIKV nsP2 protease reporter assay. Potency, µM (doses to about 51.1 µM), without a hit: top-dose activity change, negative = inhibition, most hits filed as inhibitors. 450 tested, 10% active; note: nearly all actives have a fitted effect of over 70% in size
Target sequence (Q8JUX6 220-798 limits assumed): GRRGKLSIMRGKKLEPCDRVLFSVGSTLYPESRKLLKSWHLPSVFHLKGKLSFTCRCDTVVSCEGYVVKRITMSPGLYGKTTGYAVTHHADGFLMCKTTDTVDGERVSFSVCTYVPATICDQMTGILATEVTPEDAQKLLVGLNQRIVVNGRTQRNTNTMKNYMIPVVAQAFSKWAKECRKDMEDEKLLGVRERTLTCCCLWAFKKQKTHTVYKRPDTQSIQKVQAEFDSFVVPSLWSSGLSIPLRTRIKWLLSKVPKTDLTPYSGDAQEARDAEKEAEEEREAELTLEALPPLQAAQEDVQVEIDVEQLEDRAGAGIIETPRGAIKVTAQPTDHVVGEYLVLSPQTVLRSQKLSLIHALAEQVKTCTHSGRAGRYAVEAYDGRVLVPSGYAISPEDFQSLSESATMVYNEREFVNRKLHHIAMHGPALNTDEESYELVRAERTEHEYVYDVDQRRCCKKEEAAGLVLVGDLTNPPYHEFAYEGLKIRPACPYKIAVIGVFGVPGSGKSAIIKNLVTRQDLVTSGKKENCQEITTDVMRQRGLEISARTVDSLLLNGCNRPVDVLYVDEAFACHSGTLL
NSP2 full ctr: Selectivity profile for inhibitors of NSP2Pro chikungunya virus (CHIKV): Full length NSP2 enzyme counterscreen (CHIKV-NSP2); shares compounds with nsP2pro primary; Potency, µM (top dose mostly 50.7 µM), inactives show at the top dose activity change, negative = inhibition, usual class: inhibitors; Full-length CHIKV NSP2 protease enzymatic counterscreen; AID 1964101, 2024; 410 tested, 39% active; note: nearly all actives have a fitted effect of over 65% in size
Furin counter: Selectivity profile for inhibitors of NSP2Pro chikungunya virus (CHIKV): Human furin counterscreen. AID 1964102, 2024. shares compounds with nsP2pro primary. Potency, µM (series often up to 50.6 µM), for inactives: at the top dose activity change, negative = inhibition, most hits filed as inhibitors. 410 tested, 6% active. Recombinant human furin enzymatic counterscreen, fluorogenic substrate
nsP2 NS23 pep: Selectivity profile for inhibitors of NSP2Pro chikungunya virus (CHIKV): Endogenous NS2/3 peptide Counterscreen; 410 tested, 34% active; Purified CHIKV nsP2 protease, endogenous NS2/3 peptide cleavage; Potency, µM (doses to about 51 µM), without a hit: at the highest dose activity change, negative = inhibition, most hits filed as inhibitors; AID 1964103, 2024; shares compounds with nsP2pro primary; note: nearly all actives have a fitted effect of over 55% in size
Papain counter: Selectivity profile for inhibitors of NSP2Pro chikungunya virus (CHIKV): Papain Counterscreen. Potency, µM (top dose mostly 51 µM), for the others: top-dose activity change, negative = inhibition, most hits filed as inhibitors. shares compounds with nsP2pro primary. AID 1964104, 2024. 410 tested, 5% active. purified papain protease activity, enzymatic inhibition
nsP2pro confirm: Confirmatory qHTS for inhibitors of NSP2Pro chikungunya virus (CHIKV); CHIKV nsP2 protease enzymatic activity, qHTS; Potency, µM (doses to about 25.5 µM), for the others: at the top dose activity change, negative = inhibition, actives largely listed as inhibitors; shares compounds with nsP2pro primary; 410 tested, 43% active; note: nearly all actives have a fitted effect of over 75% in size
HCV NS3 4A cs: Selectivity profile for inhibitors of NSP2Pro chikungunya virus (CHIKV): NS34A-HCV Counterscreen. HCV NS3/4A protease biochemical counterscreen. AID 1964106, 2024. shares compounds with nsP2pro primary. 410 tested, 20% active. Potency, µM (highest dose often 50.9 µM), most hits filed as inhibitors; note: nearly all actives have a fitted effect of over 55% in size
The depositor's hits bear a star; i = inactive; ? = inconclusive; ! = repeats disagree; [ ] = another dose, or the depositor's remark. The entries come from a sample that favours hits as a whole. Calls come from the whole dose curve. % is set by controls: 0 for no effect and ±100 for the full control effect; potency is the fitted concentration of half-maximal effect.

SMILES	nsP2pro primary	others
CC(=O)C1(C)CCC2C3C=C(C)C4=CC(=O)CCC4(C)C3CCC21C (centres undefined)	11.1%
Cc1cnc(C(=O)N2CCC3(CC2)C(=O)N(c2cccc(F)c2)C3c2ccccc2)cn1 (centres undefined)	0.0%
CCn1ncc(NC(=O)Cn2ncc3cc(-c4ccccc4F)ccc32)n1	i
Cc1ccccc1CSc1nc2ncc(Br)cc2[nH]1	i
COc1ccc(C2CC(=O)N3CN(C4CCCCC4)CSC3=C2C#N)c(OC)c1 (centres undefined)	8.91µM*	nsP2 cell sec=-5.3%;NSP2 full ctr=18.3µM*;Furin counter=-8.8%;nsP2 NS23 pep=?;Papain counter=-7.6%;nsP2pro confirm=?;HCV NS3 4A cs=i
COc1ccc(CC(=O)N2CCC(c3n[nH]c(=O)n3Cc3ccc(F)cc3)CC2)cc1	i
O=C(Cc1ccccc1)Nc1c(C(=O)N2CCN(c3ccc(F)cc3)CC2)oc2ccccc12	-29.0%
CCN(CC)CCCNc1sc(S(=O)(=O)c2ccccc2)nc1S(=O)(=O)c1ccc(Cl)cc1	30.5%
Cc1sc2c(c1C)c(=O)n(Cc1ccccc1)c(=O)n2Cc1ccc(F)cc1	-12.6%
CCCCCCCCCCCCCCCCCCOCC(O)CO (centres undefined)	-0.9%
c1nc(N2CCC(N3CCCC3)CC2)c2cc(-c3ccc4c(c3)OCO4)ccc2n1	i
Cc1ccc(CNc2nc3c(c(=O)n(C)c(=O)n3C)n2Cc2ccc(Cl)cc2)cc1	-15.7%
COc1cc(C(=O)Nc2ccc3[nH]c(=O)sc3c2)cc(OC)c1OC	-12.7%
O=C(Nc1ccc(N2CCC(N3CCCCC3)CC2)c(C(=O)O)c1)c1ccccc1	10.7µM*	nsP2 cell sec=-4.7%;NSP2 full ctr=2.91µM*;Furin counter=?;nsP2 NS23 pep=9.19µM*;Papain counter=-3.0%;nsP2pro confirm=6.34µM*;HCV NS3 4A cs=1.83µM*
COc1cc(NS(=O)(=O)c2cccc([N+](=O)[O-])c2)c2ncccc2c1	106.5%
CCc1cc2c(cc1N1CCC(N3CCOCC3)CC1)C(C)(C)c1[nH]c3cc(C#N)ccc3c1C2=O	-3.8%[10 µM]
CCOC(=O)c1sc(NC(=O)c2nc(SCC)ncc2Cl)c(C(=O)OCC)c1C	-3.6%
O=c1cc(-c2cccnc2)nc(-c2cccc(CN3CCNCC3)c2)[nH]1	-0.1%
Fc1cc(Nc2nc(-c3ccncc3)nc3ccccc23)ccc1-c1ccnc(C(F)(F)F)c1	-2.0%
Cc1ccc(NC(=O)Cn2c(=O)ccc3cc(S(=O)(=O)N4CCC(C)CC4)ccc32)cc1Cl	-23.4%
O=[N+]([O-])C(Br)(CO)CO	2.48µM*	nsP2 cell sec=0.5%;NSP2 full ctr=9.19µM*;Furin counter=2.4%;nsP2 NS23 pep=9.19µM*;Papain counter=-7.5%;nsP2pro confirm=1.59µM*;HCV NS3 4A cs=?
CCN1C(=O)Cc2cc(C(=O)Nc3ccc(F)cc3)ccc21	-2.6%
CC(C)OCCCNC(=O)c1cc(-c2cccc(C(F)(F)F)c2)c2cccn2n1	-7.4%
O=C(Nc1cnc(N2CCC(N3CCCCC3)CC2)c(C(=O)O)c1)c1ccc(Br)cc1	3.98µM*	nsP2 cell sec=-1.9%;NSP2 full ctr=4.11µM*;Furin counter=?;nsP2 NS23 pep=16.3µM*;Papain counter=-7.0%;nsP2pro confirm=7.98µM*;HCV NS3 4A cs=4.11µM*
CCC(C(=O)NCCc1ccccc1)n1nc(C)n2c(cc3sccc32)c1=O (centres undefined)	-10.5%
SMILES	nsP2pro primary	others
C=C1CC[C@@H](O)[C@]2(C)CC[C@H]3C(=C)C(=O)O[C@@H]3[C@@H]12	12.4%
Cn1nnnc1Sc1ncnc2scc(I)c12	2.24µM*	nsP2 cell sec=7.3µM*;NSP2 full ctr=-2.7%;Furin counter=-3.6%;nsP2 NS23 pep=-8.7%;Papain counter=-6.3%;nsP2pro confirm=66.9%;HCV NS3 4A cs=?
O=C(Nc1cncnc1)c1cccs1	-2.6%
Cc1cccc(N2CCn3c2nc2c3c(=O)n(CCc3ccccc3)c(=O)n2C)c1	-26.2%
COC(=O)[C@@H](O)[C@H]1[C@@]2(C)CC3(O)[C@@H](C(=O)[C@H]2O)[C@]24O[C@]25CC(=O)O[C@@H](c2ccoc2)[C@]5(C)CCC4[C@]13C (some centres undefined)	17.2%[10 µM]
C/C=C/c1ccc(OC)cc1	-6.6%
Cc1csc(CNc2ncnc3ccc(-c4ccc(C(=O)O)o4)cc23)n1	-11.0%
Cc1ccc(S(=O)(=O)Nc2ccccc2Nc2nc(-c3ccccc3)cs2)cc1	2.1%
CCCCCCCC(=O)O	-4.7%
Cc1cccc2c3c(ccc12)C1=C(C(=O)C3=O)[C@@H](C)CO1	?	nsP2 cell sec=-15.3%;NSP2 full ctr=10.3µM*;Furin counter=-16.0%;nsP2 NS23 pep=?;Papain counter=?;nsP2pro confirm=10µM*;HCV NS3 4A cs=i
Cc1[nH]cnc1CN1CCc2c(c3ccccc3n2C)C1=O	-11.7%
Cc1ccc(NC(=O)CSc2nc(-c3cccs3)nc3cc(=O)[nH]n23)cc1C	-6.9%
O=C(Nc1ccc(S(=O)(=O)Nc2ncccn2)cc1)c1cccc(Cl)c1	-28.6%
CCOCCCn1c(=N)c(C(=O)NCc2cccnc2)cc2c(=O)n3ccccc3nc21	-11.9%
CCCOc1ccccc1C(=O)Nc1nc2c(s1)CCCC2	12.6µM*
CC1(C)CCC[C@@]2(C)[C@H]1[C@H](O)C=C1COC(=O)[C@@]12O	-13.4%
COCCc1noc(-c2ccc(Cn3nc(C)cc3C)cc2)n1	-5.4%
O=S(=O)(Nc1cccc2ccccc12)c1ccc(NCc2cccc(Cl)c2O)cc1	-25.6%
Cc1cc(C)cc(N2CCN(c3cc(C4CC(O)C4)ncn3)CC2=O)c1 (centres undefined)	0.7%
